Several values for one entry are separate records, joined by “and”; a condition that tells them apart may be missing. Equal values may be shown once. Records with an inconclusive call do not appear. For part of these data: Results with a measured potency or affinity are listed apart. Activity calls are given as the source filed them.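 How the source made its calls, unless noted: active means at least 20% inhibition of 6-phosphogluconate dehydrogenase activity; inactive means the rest.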
Legend:
[1] = target: 6-phosphogluconate dehydrogenase, decarboxylating (Homo sapiens) (UniProt P52209); assay: 6PGD enzyme inhibitors, primary screen, biochemical, human, recombinant enzyme, NADPH absorbance (AID 1159550); conditions: recombinant 6PGD, NADPH absorbance 341 nm; at 10 µM; stronger effect = higher value
[2] = differential killing of epithelial or mesenchymal cells, primary screen, imaging, PC-3E GFP, TEM4-18 mCherry, co-culture (AID 1345086;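 active means compounds killing one labelled cell type while sparing the other, by normalised counts and ratio limits, not self-fluorescent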;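 on all read-outs here: cells exposed to compound for 72 h before imaging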;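 on red/green cell ratio (normalised): normalised mesenchymal count divided by normalised epithelial count so high means epithelial killing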); conditions: imaging cell counts, at 1 µM; for red/green cell ratio (normalised): actives lie on both sides, counts scaled to control wells, 1 = unselective
[3] = target: Mitogen-activated protein kinase 7 (Homo sapiens) (UniProt Q13164); assay: ERK5 transactivation activators in reporter cells, primary screen, cell-based, HTS (AID 1508626;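 active means luciferase signal above three times the same-plate solvent-only control wells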;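 further: luciferase driven by Gal4-ERK5 fusion binding five Gal4 sites before minimal TATA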); conditions: HeLa Gal4-ERK5 transactivation, 18 h, at 5 µM, stronger effect = higher value
[4] = polyglutamine-triggered caspase-3 activation inhibitors, cell-based (AID 1583); conditions: polyglutamine-induced caspase-3 activation, cell assay; stronger effect = higher value;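 tested at 10 µM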
[5] = suppressors of polyQ aggregation in yeast, 75Q-TubU reporter (AID 1593); conditions: Yeast 75Q polyglutamine aggregation reporter
[6] = rescue of polyQ-huntingtin neuronal dysfunction in worms, whole organism, C. elegans mechanosensory neurons, N-terminal huntingtin (AID 1599); conditions: touch response, stronger effect = higher value
[7] = inhibitors of mitochondrial cytochrome c release, biochemical, purified mitochondria (AID 1603); conditions: stronger effect = lower value;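 further: mouse liver mitochondria challenged with calcium chloride; signal normalized to the plate average as 100%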
[8] = inhibitors of polyQ protein aggregation (AID 1604); conditions: polyglutamine-induced protein aggregation inhibition assay; stronger effect = higher value; tested at 2.5 µM
[9] = enhancers of glutamate uptake in motor neurons, MN-1 cell line (AID 1612); conditions: MN-1 motor neuron cells, stronger effect = higher value;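 further: tested at 1 µM final; 0% = mean of DMSO vehicle wells on each plate; positive means more glutamate uptake than control and negative means less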
[10] = suppressors of polyglutamine aggregation in yeast, 75Q-TubH (AID 1616); conditions: S. cerevisiae 75Q-TubH polyglutamine aggregation suppression; stronger effect = higher value
[11] = liver-stage malaria parasite growth inhibition, primary screen, cell-based, HepG2, luciferase luminescence, HepG2 viability (AID 624349; in the data active means parasite load remaining mostly below about 12%, no sharp cut-off; inactive means mostly above about 10%;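 further: 100% = mean of DMSO negative control wells on the same plate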); conditions: P. berghei liver stage in HepG2, luciferase luminescence, concentration not given here; parasite load remaining: stronger effect = lower value; viability: measured here: HepG2 viability without parasites
[12] = growth inhibition of DIPG glioma cells, dose response, cell-based, SU-DIPG-XIII, MIPE4.0, CellTiter-Glo, qHTS (AID 1347061; cut-off not given, nearly all actives have AC50 up to about 37 µM;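 further: cells exposed to compound for 48 hours before readout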); conditions: SU-DIPG-XIII viability, CellTiter-Glo ATP luminescence
[13] = growth inhibition of DIPG glioma cells, dose response, cell-based, JHH-DIPG-1, MIPE4.0, CellTiter-Glo, qHTS (AID 1347062; cut-off not given, nearly all actives have AC50 up to about 27 µM); conditions: JHH-DIPG-1 viability, CellTiter-Glo ATP luminescence
[14] = growth inhibition of DIPG glioma cells, dose response, cell-based, SU-DIPG-IV, MIPE4.0, CellTiter-Glo, qHTS (AID 1347063; cut-off not given, nearly all actives have AC50 up to about 30 µM;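 further: compound exposure lasted 48 hours before the viability readout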); conditions: SU-DIPG-IV viability, CellTiter-Glo ATP luminescence
[15] = survival rescue of mitochondrial mutant cells in low glucose, primary screen, MELAS cybrids, Rieske KO mouse fibroblasts, CellTiter-Glo (AID 1508586;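 active means mean z-score across replicates of 1.96 or higher in either the MELAS or the Rieske mutant cell line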;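 further: z relative to plate mean and SD of compound and empty wells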)
[16] = target: NAD(+) hydrolase SARM1 (Homo sapiens) (UniProt Q6SZW1); assay: SARM1 TIR NADase inhibitors, cell lysate, NAD-Glo luminescence (AID 1508614;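 active means compound whose remaining NAD level is above about 45 nM, limit read from the data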); conditions: SAM-TIR HEK293T lysate NADase, at 1 µM, stronger effect = higher value
[17] = viability rescue of complex I mutant cybrids, primary screen, cell-based, galactose medium, ATP luminescence (AID 1645843;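 active means z-score of at least 1.8 in each of two replicates, scored against plate mean and spread of sample wells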;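 further: positive z means more ATP and so rescue of galactose-driven cybrid death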); conditions: complex I mutant cybrid cells, 72 h, stronger effect = higher value
[18] = JHH-DIPG-1 glioma cell viability, MIPE5.0 library, CellTiter-Glo luminescence, qHTS (AID 1347067; cut-off not given, nearly all actives have AC50 up to about 26 µM;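 further: cells exposed to compound for 48 hours before readout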); conditions: JHH-DIPG-1 glioma viability, CellTiter-Glo ATP luminescence
[19] = sensitizers of A549 cells to miR-34 induction, primary screen, imaging, A549 dox-inducible miR-34, nuclei and caspase counts (AID 1347080;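 active means compounds whose cell count with miR-34 switched on is under 0.7 times the count with it off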); conditions: A549 miR-34 inducible, Hoechst nuclei count, 48 h
[20] = measured here: epithelial PC-3E GFP cell survival
[21] = measured here: mesenchymal TEM4-18 mCherry cell survival
[22] = MELAS cybrid survival, CellTiter-Glo 48 h, stronger effect = higher value
[23] = Rieske KO mouse fibroblast survival, CellTiter-Glo 72 h

Chain of 6-phosphogluconate dehydrogenase, decarboxylating (Homo sapiens) (P52209 whole entry, looked up): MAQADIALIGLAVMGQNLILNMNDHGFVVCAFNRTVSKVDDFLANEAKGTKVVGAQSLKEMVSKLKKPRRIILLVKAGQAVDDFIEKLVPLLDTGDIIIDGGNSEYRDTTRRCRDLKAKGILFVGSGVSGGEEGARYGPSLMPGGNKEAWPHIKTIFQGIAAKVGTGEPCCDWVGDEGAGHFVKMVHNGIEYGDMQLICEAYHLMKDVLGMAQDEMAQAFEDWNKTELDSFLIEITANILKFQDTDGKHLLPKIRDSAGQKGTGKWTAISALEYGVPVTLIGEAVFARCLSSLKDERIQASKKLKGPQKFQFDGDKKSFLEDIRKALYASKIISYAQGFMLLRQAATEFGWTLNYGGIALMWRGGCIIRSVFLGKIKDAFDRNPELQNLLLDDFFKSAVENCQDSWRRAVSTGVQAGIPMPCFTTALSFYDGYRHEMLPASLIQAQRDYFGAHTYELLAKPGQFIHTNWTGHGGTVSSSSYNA
Chain of Mitogen-activated protein kinase 7 (Homo sapiens) (Q13164 whole entry, looked up, the tested form may be a part): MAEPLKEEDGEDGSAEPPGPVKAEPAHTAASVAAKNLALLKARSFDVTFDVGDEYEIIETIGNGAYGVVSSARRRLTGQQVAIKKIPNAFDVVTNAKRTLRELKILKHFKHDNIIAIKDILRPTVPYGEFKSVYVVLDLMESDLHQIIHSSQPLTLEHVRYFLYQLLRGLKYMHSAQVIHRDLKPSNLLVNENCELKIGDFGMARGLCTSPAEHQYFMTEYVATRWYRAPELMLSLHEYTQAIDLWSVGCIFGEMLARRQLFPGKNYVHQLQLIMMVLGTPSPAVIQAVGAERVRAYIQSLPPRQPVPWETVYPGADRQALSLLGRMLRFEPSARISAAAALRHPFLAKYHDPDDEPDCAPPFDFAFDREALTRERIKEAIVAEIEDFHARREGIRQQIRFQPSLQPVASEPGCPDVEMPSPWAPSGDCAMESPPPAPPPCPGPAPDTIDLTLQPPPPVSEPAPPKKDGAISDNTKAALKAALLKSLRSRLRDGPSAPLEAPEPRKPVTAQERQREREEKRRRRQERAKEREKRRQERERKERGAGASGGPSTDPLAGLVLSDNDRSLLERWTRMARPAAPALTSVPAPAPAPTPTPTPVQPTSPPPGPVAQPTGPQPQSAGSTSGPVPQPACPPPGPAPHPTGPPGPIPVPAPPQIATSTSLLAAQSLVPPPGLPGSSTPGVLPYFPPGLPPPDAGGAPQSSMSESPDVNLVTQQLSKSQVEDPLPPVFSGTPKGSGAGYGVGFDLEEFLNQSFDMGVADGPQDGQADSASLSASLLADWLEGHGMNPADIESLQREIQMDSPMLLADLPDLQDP
Chain of NAD(+) hydrolase SARM1 (Homo sapiens) (Q6SZW1 whole entry, looked up): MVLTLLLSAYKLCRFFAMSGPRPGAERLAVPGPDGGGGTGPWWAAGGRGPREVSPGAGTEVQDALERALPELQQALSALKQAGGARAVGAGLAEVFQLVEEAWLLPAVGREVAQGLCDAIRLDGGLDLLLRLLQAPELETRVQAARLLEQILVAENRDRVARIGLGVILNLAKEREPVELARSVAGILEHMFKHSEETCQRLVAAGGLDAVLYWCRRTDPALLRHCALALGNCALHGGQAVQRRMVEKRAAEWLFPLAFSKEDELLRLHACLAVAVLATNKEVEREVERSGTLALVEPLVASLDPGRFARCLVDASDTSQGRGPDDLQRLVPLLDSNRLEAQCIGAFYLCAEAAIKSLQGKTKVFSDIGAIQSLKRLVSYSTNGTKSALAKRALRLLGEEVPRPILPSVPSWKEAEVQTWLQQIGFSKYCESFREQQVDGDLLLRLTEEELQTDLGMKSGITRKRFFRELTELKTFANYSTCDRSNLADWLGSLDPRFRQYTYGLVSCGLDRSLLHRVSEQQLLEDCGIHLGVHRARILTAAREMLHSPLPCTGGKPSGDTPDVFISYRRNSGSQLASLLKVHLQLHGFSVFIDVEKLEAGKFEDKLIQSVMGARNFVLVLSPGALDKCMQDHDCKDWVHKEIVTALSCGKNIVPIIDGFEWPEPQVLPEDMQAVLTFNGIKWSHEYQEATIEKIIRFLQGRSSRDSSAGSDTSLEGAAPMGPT

## CC1(C)CC23C(=O)CCC(O)C2(C)CCC13 (stereo unspecified)
[1]
  inhibition: -0.3% (inactive)
[2]
  red/green cell ratio (normalised): 1 (inactive)
[2]; [20]
  normalised cell number: 1.11
[2]; [21]
  normalised cell number: 1.11
[3]
  luciferase signal: 72 AU (inactive)

## COc1ccc2c(c1)OC/C(=C\c1ccc(OC)c(O)c1)C2=O
[1]
  inhibition: -46% (inactive)
[2]
  red/green cell ratio (normalised): 0.99 (inactive)
[2]; [20]
  normalised cell number: 0.74
[2]; [21]
  normalised cell number: 0.74
[3]
  luciferase signal: 88 AU (inactive)

## CC(=O)O[C@H]1C[C@@H](OC(C)=O)C(C)(C)C2C[C@@H](OC(C)=O)[C@@]3(C)C4=CC(=O)O[C@@H](c5ccoc5)[C@]4(C)CCC3[C@]21C (stereo partly specified)
[1]
  inhibition: 0.0743% (inactive)
[2]
  red/green cell ratio (normalised): 1.01 (inactive)
[2]; [20]
  normalised cell number: 1
[2]; [21]
  normalised cell number: 1.01
[3]
  luciferase signal: 16 AU (inactive)

## COc1ccc(C(=O)/C=C/c2ccccc2)cc1
[1]
  inhibition: 8.83% (inactive)
[2]
  red/green cell ratio (normalised): 1.17 (inactive)
[2]; [20]
  normalised cell number: 0.89
[2]; [21]
  normalised cell number: 1.04
[3]
  luciferase signal: 88 AU (inactive)

## CC(=O)OC1CCC23CC1(C)CCC2C(C)(C)CC3OC(C)=O (stereo unspecified)
[1]
  inhibition: -1.38% (inactive)
[2]
  red/green cell ratio (normalised): 1.04 (inactive)
[2]; [20]
  normalised cell number: 1.07
[2]; [21]
  normalised cell number: 1.11
[3]
  luciferase signal: 80 AU (inactive)

## C[C@]12CCC3c4ccc(OS(=O)(=O)O)cc4CCC3C1CC[C@H]2O (stereo partly specified)
[4]
  inhibition: 8.2%
[5]
  score: 1.49
[6]
  rescue above control: 11.3
[7]
  cytochrome c release ratio: 0.9
[8]
  inhibition of aggregation: 68.5%
[9]
  glutamate uptake change: -12.2%
[10]
  aggregation suppression score: 1.25
[1]
  inhibition: 3.17% (inactive)
[2]
  red/green cell ratio (normalised): 0.87 (inactive)
[2]; [20]
  normalised cell number: 1.3
[2]; [21]
  normalised cell number: 1.13

## COc1ccc2c(C)cc(=O)oc2c1
[1]
  inhibition: 13.6% (inactive)
[2]
  red/green cell ratio (normalised): 1.03 (inactive)
[2]; [20]
  normalised cell number: 1.13
[2]; [21]
  normalised cell number: 1.16
[3]
  luciferase signal: 60 AU (inactive)

## NC(Cn1ccc(=O)c(O)c1)C(=O)O (stereo unspecified)
[4]
  inhibition: -4.48%
[5]
  score: 0.73
[6]
  rescue above control: -6.31
[7]
  cytochrome c release ratio: 0.84
[8]
  inhibition of aggregation: 7.48%
[9]
  glutamate uptake change: 15.6%
[10]
  aggregation suppression score: 0.845
[11]
  parasite load remaining: 81.8% (inactive) and 76.8% (inactive)
  viability: 72.6%
[1]
  inhibition: 17.3% (inactive)
[2]
  red/green cell ratio (normalised): 1.1 (inactive)
[2]; [20]
  normalised cell number: 0.94
[2]; [21]
  normalised cell number: 1.04

## CCOC(=O)[C@H](CCc1ccccc1)N[C@H](C)C(=O)N1C2CCCCC2C[C@H]1C(=O)O (stereo partly specified)
[11]
  parasite load remaining: 125% (inactive)
  viability: 94.3%
[1]
  inhibition: 7.88% (inactive)
[2]
  red/green cell ratio (normalised): 0.91 (inactive)
[2]; [20]
  normalised cell number: 1.03
[2]; [21]
  normalised cell number: 0.93

## CC(=O)N[C@@H]1[C@@H](O)[C@H](O)[C@@H](CO)O[C@H]1O
[4]
  inhibition: 0.38%
[5]
  score: 1.2
[6]
  rescue above control: 2.33
[7]
  cytochrome c release ratio: 0.85
[8]
  inhibition of aggregation: 91.6%
[9]
  glutamate uptake change: -1.05%
[10]
  aggregation suppression score: 1.62
[11]
  parasite load remaining: 72.2% (inactive)
  viability: 78.3%
[1]
  inhibition: -7.13% (inactive)
[2]
  red/green cell ratio (normalised): 0.98 (inactive)
[2]; [20]
  normalised cell number: 1
[2]; [21]
  normalised cell number: 0.98
[3]
  luciferase signal: 64 AU (inactive)

## O=C1c2ccccc2C(=O)c2c(O)c(O)cc(O)c21
[1]
  inhibition: 17.9% (inactive)
[2]
  red/green cell ratio (normalised): 1.09 (inactive)
[2]; [20]
  normalised cell number: 0.94
[2]; [21]
  normalised cell number: 1.02
[3]
  luciferase signal: 100 AU (inactive)

## COc1c2ccoc2nc2c(OC)c(OCC(O)C(C)(C)O)ccc12 (stereo unspecified)
[1]
  inhibition: -4.68% (inactive)
[2]
  red/green cell ratio (normalised): 0.91 (inactive)
[2]; [20]
  normalised cell number: 1
[2]; [21]
  normalised cell number: 0.92
[3]
  luciferase signal: 28 AU (inactive)

## CC(CCc1ccc(O)cc1)NCCc1ccc(O)c(O)c1 (stereo unspecified)
[11]
  parasite load remaining: 118% (inactive) and 72.9% (inactive) and 42.2% (inactive)
  viability: 109% and 73.6% and 115%
[1]
  inhibition: 1.78% (inactive)
[12]
  outcome: inactive
[13]
  outcome: inactive
[14]
  outcome: inactive
[15]; [22]
  z-score: 0.557 (inactive) and -0.473 (inactive)
[15]; [23]
  z-score: -0.00496 and 0.199
[16]
  remaining NAD: 10 nM (inactive)
[3]
  luciferase signal: 56 AU (inactive)
[17]
  z-score: -1.02 (inactive) and -0.96 (inactive) and -2.02 (inactive)

## NC(=O)c1cccc(N)c1
[4]
  inhibition: -48.2%
[5]
  score: 1.17
[6]
  rescue above control: -8.42
[7]
  cytochrome c release ratio: 1.08
[8]
  inhibition of aggregation: 86.1%
[9]
  glutamate uptake change: 20.1%
[10]
  aggregation suppression score: 1.37
[1]
  inhibition: 10.1% (inactive)
[13]
  outcome: inactive
[14]
  outcome: inactive
[18]
  outcome: inactive
[15]; [22]
  z-score: -0.453 (inactive) and -0.332 (inactive)
[15]; [23]
  z-score: 0.178 and -0.721
[3]
  luciferase signal: 104 AU (inactive)
[17]
  z-score: 0.345 (inactive) and 1.35 (inactive)

## CC(C)=CCc1c2c(c3occ(-c4ccc(O)c(O)c4)c(=O)c3c1O)C=CC(C)(C)O2
[4]
  inhibition: -8.52%
[5]
  score: -0.59
[6]
  rescue above control: -11.4
[7]
  cytochrome c release ratio: 1.28
[8]
  inhibition of aggregation: 45.6%
[9]
  glutamate uptake change: 0.58%
[10]
  aggregation suppression score: -1.07
[1]
  inhibition: 10.7% (inactive)
[2]
  red/green cell ratio (normalised): 0.76 (inactive)
[2]; [20]
  normalised cell number: 1.03
[2]; [21]
  normalised cell number: 0.78
[3]
  luciferase signal: 108 AU (inactive)

## CCOC(=O)C1=C(O)C(=O)N(Cc2ccccc2)C1
[1]
  inhibition: -9.58% (inactive)
[13]
  outcome: inactive
[14]
  outcome: inactive
[18]
  outcome: inactive
[19]; stronger effect = lower value, cell number ratio, induced over uninduced
  fold change: 0.926 (inactive) and 0.964 (inactive)
[19]; measured here: relative caspase fold change +Dox/-Dox
  fold change: 1.46 and 1.07
[19]; measured here: total cells with miR-34 induction, stronger effect = lower value
  cell count: 9870 and 8960
[19]; measured here: total cells without miR-34 induction
  cell count: 10700 and 9300
[17]
  z-score: 0.685 (inactive) and -0.055 (inactive)

## COc1cc(C)c2c(=O)cc(-c3ccccc3)oc2c1
[4]
  inhibition: 15.2%
[5]
  score: -1.86
[6]
  rescue above control: 16.3
[7]
  cytochrome c release ratio: 1.19
[8]
  inhibition of aggregation: 86.2%
[9]
  glutamate uptake change: -16.6%
[10]
  aggregation suppression score: -0.775
[1]
  inhibition: 5.95% (inactive)
[2]
  red/green cell ratio (normalised): 0.85 (inactive)
[2]; [20]
  normalised cell number: 1.28
[2]; [21]
  normalised cell number: 1.09

## COc1cc(OC)c2ccc(=O)oc2c1
[4]
  inhibition: -1.21%
[5]
  score: 0.96
[6]
  rescue above control: 0.64
[7]
  cytochrome c release ratio: 0.64
[8]
  inhibition of aggregation: 96.2%
[9]
  glutamate uptake change: -7.62%
[10]
  aggregation suppression score: 0.869
[11]
  parasite load remaining: 128% (inactive)
  viability: 69.7%
[1]
  inhibition: 9.07% (inactive)
[2]
  red/green cell ratio (normalised): 1.1 (inactive)
[2]; [20]
  normalised cell number: 0.96
[2]; [21]
  normalised cell number: 1.05
[3]
  luciferase signal: 64 AU (inactive)

From PubChem BioAssay
